Here are results for eight compounds from PubChem BioAssay (Tox21).

Values joined by “and” are separate entries in the source; they are usually repeats but may differ in a detail not shown here. Identical values can stand only once. Records with an inconclusive call do not appear. Some structures have more than one record in an assay (separate samples or runs), and their calls can disagree. Active and inactive are the calls of the source. Unless noted, calls come from the whole dose curve; as a rule, active = well fitted curve in the direction sought with a large enough effect in the repeat runs; inconclusive = weak or mixed curves; inactive = no such curve, though single readings can be large; an effect the other way counts as inactive or inconclusive.

Test [1] can be described thus: qHTS assay to identify aromatase inhibitors - cell viability counter screen (AID 743084).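 Note: cells stimulated with testosterone during compound exposure; nearly all actives have a fitted effect of over 55% in size.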 Note: potency is the fitted concentration of half-maximal effect. On the technique in general: Quantitative high-throughput screening tests each substance at several concentrations.
Test [2] concerns the target Aryl hydrocarbon receptor (Homo sapiens) (UniProt P35869). In words: qHTS assay to identify small molecule that activate the aryl hydrocarbon receptor (AhR) signaling pathway (AID 743085).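 For activation: HG2L7.5c1 human HepG2 liver cells with stably integrated DRE-driven firefly reporter; series mostly up to about 70 µM.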 Note: nearly all actives have a fitted effect of over 15% in size. Note: potency is the fitted concentration of half-maximal effect. A digest of the protocol:
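A multiplexed format paired cell viability (CellTiter-Fluor fluorescence) with AhR-dependent luciferase output (ONE-Glo luminescence) in the same wells of HepG2 DRE-luc cells after 24 h compound exposure at 37C.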

The target in test [3] is Peroxisome proliferator-activated receptor gamma (Homo sapiens) (UniProt P37231). Description: qHTS assay to identify small molecule agonists of the peroxisome proliferator-activated receptor gamma (PPARg) signaling pathway (AID 743094; active = well fitted activation curve with a large enough effect in the signal ratio in the repeat runs, not every such curve was filed as active; the % refers to the signal ratio). An outline of the steps: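 HEK293H PPARg-bla cells, 5 h settle at 37C/5% CO2; compound (DMSO) 17 h, 37C; B/G FRET substrate 1 h RT; fluorescence intensity read-out. qHTS format.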
Chain of Peroxisome proliferator-activated receptor gamma (Homo sapiens) (P37231 whole entry, looked up): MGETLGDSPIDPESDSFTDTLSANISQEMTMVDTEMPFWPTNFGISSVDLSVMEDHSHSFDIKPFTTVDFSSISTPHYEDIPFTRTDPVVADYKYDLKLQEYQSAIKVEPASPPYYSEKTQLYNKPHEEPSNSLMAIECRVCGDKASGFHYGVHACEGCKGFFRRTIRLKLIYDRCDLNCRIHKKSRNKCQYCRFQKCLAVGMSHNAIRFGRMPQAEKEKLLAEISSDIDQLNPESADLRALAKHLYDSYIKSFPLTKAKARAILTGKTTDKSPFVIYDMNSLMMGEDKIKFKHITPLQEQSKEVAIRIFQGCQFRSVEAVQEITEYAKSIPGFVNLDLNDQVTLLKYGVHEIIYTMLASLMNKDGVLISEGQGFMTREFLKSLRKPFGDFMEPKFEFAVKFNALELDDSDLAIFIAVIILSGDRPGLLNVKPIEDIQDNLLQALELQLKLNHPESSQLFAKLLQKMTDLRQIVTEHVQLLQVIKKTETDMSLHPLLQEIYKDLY

For test [4] the target is unchanged. Description: qHTS assay to identify small molecule antagonists of the peroxisome proliferator-activated receptor gamma (PPARg) signaling pathway (AID 743191; calls by dose curve; note: series mostly up to about 63 µM; nearly all actives have a fitted effect of over 30% in size). An outline of the steps: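 GeneBLAzer PPARg UAS-bla HEK293H cells, 5 h post-plating, exposed to compounds 17 h at 37C. LiveBLAzer B/G FRET substrate added for 1 h at room temperature; beta-lactamase reporter read by fluorescence intensity.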

The nature of test [5]: qHTS assay for small molecule agonists of the antioxidant response element (ARE) signaling pathway (AID 743202; active = well fitted activation curve with a large enough effect in the signal ratio in the repeat runs, not every such curve was filed as active; the % refers to the signal ratio; note: potency is the fitted concentration of half-maximal effect). An outline of the steps: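 HepG2 ARE-bla cells; 16 h treatment at 37 C; FRET-based beta-lactamase fluorescence read after 2 h substrate incubation at room temperature.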
The nature of test [6]: qHTS assay for small molecule agonists of the antioxidant response element (ARE) signaling pathway - cell viability counter screen (AID 743203; calls by dose curve; note: nearly all actives have a fitted effect of over 55% in size). A digest of the protocol: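 Luminescence read-out (CellTiter-Glo, 30 min at room temperature) measured cell viability in the same wells as the ARE beta-lactamase reporter. HepG2 ARE-bla cells were treated with compounds for 16 hrs at 37C/5% CO2.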

The nature of test [7]: qHTS assay for small molecule activators of the heat shock response signaling pathway - cell viability counter screen (AID 743209). Note: nearly all actives have a fitted effect of over 50% in size. A digest of the protocol: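 HSE-bla HeLa; 1500 cells/well; overnight 37 C, 5% CO2; compound 5 h 37 C; LiveBLAzer B/G substrate 2.5 h RT; CellTiter-Glo 30 min RT; luminescence.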
The nature of test [8]: qHTS assay for small molecule activators of the heat shock response signaling pathway (AID 743210; active = well fitted activation curve with a large enough effect in the signal ratio in the repeat runs, with a control signal flat, not every such curve was filed as active; the % refers to the signal ratio;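 note: HeLa cells with beta-lactamase reporter driven by heat shock elements; series mostly up to about 63 µM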). A digest of the protocol: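 Following overnight attachment, HSE-bla HeLa cells received test compounds for 5 h at 37 C; beta-lactamase activity was then detected via FRET substrate fluorescence.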
Test [9] is described as follows: qHTS assay to identify small molecule agonists of the peroxisome proliferator-activated receptor delta (PPARd) signaling pathway - cell viability counter screen (AID 743211). Note: nearly all actives have a fitted effect of over 55% in size. Note: potency is the fitted concentration of half-maximal effect. A digest of the protocol: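 Tox21 library compounds, delivered in DMSO, were incubated 17 h with PPARd-bla HEK293H cells; cytotoxicity was taken from CellTiter-Glo luminescence read 30 min after reagent addition.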

Test [10] has as its target Peroxisome proliferator-activated receptor delta (Homo sapiens) (UniProt Q03181). In words: qHTS assay to identify small molecule agonists of the peroxisome proliferator-activated receptor delta (PPARd) signaling pathway (AID 743212; calls by dose curve). An outline of the steps:
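Tox21 library screened in GeneBLAzer PPARd UAS-bla HEK293H cells. After compound treatment at 37 C, a FRET-based beta-lactamase substrate was applied for 2 h and fluorescence recorded.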

Test [11] in a line: qHTS assay to identify small molecule antagonists of the peroxisome proliferator-activated receptor delta (PPARd) signaling pathway - cell viability counter screen (AID 743213). Note: nearly all actives have a fitted effect of over 50% in size. Note: potency is the fitted concentration of half-maximal effect. An outline of the steps: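 HEK293H cells with the PPARd UAS-bla reporter, co-treated 17 h at 37 C with compounds and L165041 (300 nM final), were lysed with CellTiter-Glo. Luminescence indicated viable cell content.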

For test [12], the target named is Peroxisome proliferator-activated receptor delta (Homo sapiens) (UniProt Q03181). Description: qHTS assay to identify small molecule antagonists of the peroxisome proliferator-activated receptor delta (PPARd) signaling pathway (AID 743215; active = well fitted inhibition curve with a large enough effect in the signal ratio in the repeat runs, not every such curve was filed as active; the % refers to the signal ratio;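 note: cells stimulated with agonist L165041 at 300 nM final during compound exposure; series mostly up to about 62 µM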). An outline of the steps:
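HEK293H GeneBLAzer PPARd UAS-bla reporter cells; cpd + L165041 300 nM final, 17 h 37 C; LiveBLAzer B/G FRET substrate 2 h RT; fluorescence intensity read-out. Antagonist mode.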

The target of test [13] is Bile acid receptor (Homo sapiens) (UniProt Q96RI1). Description: qHTS assay to identify small molecule antagonists of the farnesoid-X-receptor (FXR) signaling pathway (AID 743217; active = well fitted inhibition curve with a large enough effect in the signal ratio in the repeat runs, not every such curve was filed as active; the % refers to the signal ratio). An outline of the steps: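 Read-out: beta-lactamase FRET fluorescence (LiveBLAzer B/G substrate, 2 h, room temperature) in GeneBLAzer FXR-UAS-bla HEK 293T cells. Compounds were co-dosed with 50 uM chenodeoxycholic acid (final) and incubated 16 h at 37 °C.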
Chain of Bile acid receptor (Homo sapiens) (Q96RI1 whole entry, looked up): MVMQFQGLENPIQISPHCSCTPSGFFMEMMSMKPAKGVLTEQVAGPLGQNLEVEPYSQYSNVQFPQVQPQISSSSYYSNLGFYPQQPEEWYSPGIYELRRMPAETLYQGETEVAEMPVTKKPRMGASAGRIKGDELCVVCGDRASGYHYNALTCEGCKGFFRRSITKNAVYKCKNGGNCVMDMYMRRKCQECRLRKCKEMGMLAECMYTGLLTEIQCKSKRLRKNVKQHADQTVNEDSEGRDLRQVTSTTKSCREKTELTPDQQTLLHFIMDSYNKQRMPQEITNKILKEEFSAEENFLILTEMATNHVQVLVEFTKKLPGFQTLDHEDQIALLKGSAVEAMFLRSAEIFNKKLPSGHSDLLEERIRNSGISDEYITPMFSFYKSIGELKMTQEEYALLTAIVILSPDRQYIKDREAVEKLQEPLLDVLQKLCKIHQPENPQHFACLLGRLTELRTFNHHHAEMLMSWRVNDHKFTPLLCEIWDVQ

Test [14] in a line: qHTS assay to identify small molecule agonists of the farnesoid-X-receptor (FXR) signaling pathway - cell viability counter screen (AID 743218). Note: nearly all actives have a fitted effect of over 45% in size. A digest of the protocol: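 Luminescence from CellTiter-Glo, read after 30 min at RT, reports viability of GeneBLAzer FXR-UAS-bla HEK 293T cells treated 16 h with compounds in the wells used for the beta-lactamase reporter.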
Test [15] concerns the target Bile acid receptor (Homo sapiens) (UniProt Q96RI1). In words: qHTS assay to identify small molecule agonists of the farnesoid-X-receptor (FXR) signaling pathway (AID 743220; active = well fitted activation curve with a large enough effect in the signal ratio in the repeat runs, not every such curve was filed as active; the % refers to the signal ratio). An outline of the steps:
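FXR-UAS-bla HEK 293T cells carrying a UAS-driven beta-lactamase reporter were plated for 5 h at 37C/5% CO2, then exposed to DMSO-dissolved Tox21 10K compounds for 16 h at 37C. A LiveBLAzer B/G FRET substrate was loaded for 2 h at room temperature before fluorescence reading.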

Test [16] is described as follows: qHTS assay to identify small molecule antagonists of the farnesoid-X-receptor (FXR) signaling pathway - cell viability counter screen (AID 743221; active = well fitted cell-killing curve with a large enough effect in the repeat runs, not every such curve was filed as active; note: nearly all actives have a fitted effect of over 50% in size). An outline of the steps:
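Cytotoxicity is taken from ATP luminescence (CellTiter-Glo, 30 min, room temperature) in FXR-bla HEK 293T cells previously incubated 16 h at 37 C with compound and chenodeoxycholic acid at 50 uM final.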

Test [17] has as its target Vitamin D3 receptor (Homo sapiens) (UniProt P11473). In words: qHTS assay to identify small molecule agonists of the vitamin D receptor (VDR) signaling pathway (AID 743222; calls by dose curve). A digest of the protocol:
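Beta-lactamase reporter readout (LiveBLAzer B/G FRET, 2 h RT) in VDR-bla cells after 16 h compound treatment at 37C, 5% CO2; cells pre-incubated 4 h before pin transfer of DMSO solutions.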

Test [18] has the same target. In words: qHTS assay to identify small molecule antagonists of the vitamin D receptor (VDR) signaling pathway (AID 743223; active = well fitted inhibition curve with a large enough effect in the signal ratio in the repeat runs, not every such curve was filed as active; the % refers to the signal ratio; note: potency is the fitted concentration of half-maximal effect). An outline of the steps: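 Quantitative HTS in VDR-bla reporter cells stimulated with 1alpha,25-dihydroxyvitamin D3, 3 nM final. Compound exposure 16 h, 37C, 5% CO2. Read-out: beta-lactamase FRET substrate fluorescence, 2 h RT.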
A short description of test [19]: qHTS assay to identify small molecule that activate the aryl hydrocarbon receptor (AhR) signaling pathway - cell viability counter screen (AID 743086).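 Note: HepG2 liver cells carrying the AhR DRE luciferase reporter; series mostly up to about 70 µM; nearly all actives have a fitted effect of over 45% in size.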 A digest of the protocol:
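HepG2-AhR-luc (HG2L7.5c1) cells, 4000/well, treated 24 h at 37 C with compound; viability measured as CellTiter-Fluor fluorescence after 30 min in the same wells as the luciferase read.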

A short description of test [20]: qHTS assay to identify small molecule antagonists of the peroxisome proliferator-activated receptor gamma (PPARg) signaling pathway - cell viability counter screen (AID 743194). Note: nearly all actives have a fitted effect of over 55% in size. As to conditions: Potency: co-treated with 50 nM rosiglitazone unless noted. A digest of the protocol:
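Cytotoxicity counter screen in PPARg-bla HEK293H cells, same wells as reporter assay. Compounds plus 50 nM rosiglitazone (final) for 17 h at 37 C, then viability read by CellTiter-Glo luminescence.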

Chain of Peroxisome proliferator-activated receptor delta (Homo sapiens) (Q03181 whole entry, looked up): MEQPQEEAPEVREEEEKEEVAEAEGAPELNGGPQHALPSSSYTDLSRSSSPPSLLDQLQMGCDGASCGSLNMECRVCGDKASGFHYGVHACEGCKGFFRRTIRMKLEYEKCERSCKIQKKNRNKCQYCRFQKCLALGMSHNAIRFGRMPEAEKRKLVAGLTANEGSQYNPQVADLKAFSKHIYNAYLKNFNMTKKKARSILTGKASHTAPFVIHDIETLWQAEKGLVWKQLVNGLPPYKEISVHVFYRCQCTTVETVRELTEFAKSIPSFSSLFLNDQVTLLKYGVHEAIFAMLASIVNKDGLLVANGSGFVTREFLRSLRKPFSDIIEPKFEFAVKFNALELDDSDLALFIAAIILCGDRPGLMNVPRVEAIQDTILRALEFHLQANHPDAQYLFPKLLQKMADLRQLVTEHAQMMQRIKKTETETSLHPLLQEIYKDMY
Chain of Vitamin D3 receptor (Homo sapiens) (P11473 whole entry, looked up): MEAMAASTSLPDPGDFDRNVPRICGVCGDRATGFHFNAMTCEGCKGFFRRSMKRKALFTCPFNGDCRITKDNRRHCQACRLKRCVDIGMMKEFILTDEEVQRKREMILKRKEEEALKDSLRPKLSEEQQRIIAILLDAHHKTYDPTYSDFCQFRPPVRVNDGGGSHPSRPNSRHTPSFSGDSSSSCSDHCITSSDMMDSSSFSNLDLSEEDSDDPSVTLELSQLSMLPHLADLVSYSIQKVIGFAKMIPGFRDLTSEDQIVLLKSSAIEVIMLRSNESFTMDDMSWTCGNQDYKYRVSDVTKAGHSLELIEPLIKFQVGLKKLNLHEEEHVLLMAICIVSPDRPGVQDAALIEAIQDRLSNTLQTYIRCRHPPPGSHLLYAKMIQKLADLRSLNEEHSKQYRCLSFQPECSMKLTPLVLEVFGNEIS
Chain of Aryl hydrocarbon receptor (Homo sapiens) (P35869 whole entry, looked up): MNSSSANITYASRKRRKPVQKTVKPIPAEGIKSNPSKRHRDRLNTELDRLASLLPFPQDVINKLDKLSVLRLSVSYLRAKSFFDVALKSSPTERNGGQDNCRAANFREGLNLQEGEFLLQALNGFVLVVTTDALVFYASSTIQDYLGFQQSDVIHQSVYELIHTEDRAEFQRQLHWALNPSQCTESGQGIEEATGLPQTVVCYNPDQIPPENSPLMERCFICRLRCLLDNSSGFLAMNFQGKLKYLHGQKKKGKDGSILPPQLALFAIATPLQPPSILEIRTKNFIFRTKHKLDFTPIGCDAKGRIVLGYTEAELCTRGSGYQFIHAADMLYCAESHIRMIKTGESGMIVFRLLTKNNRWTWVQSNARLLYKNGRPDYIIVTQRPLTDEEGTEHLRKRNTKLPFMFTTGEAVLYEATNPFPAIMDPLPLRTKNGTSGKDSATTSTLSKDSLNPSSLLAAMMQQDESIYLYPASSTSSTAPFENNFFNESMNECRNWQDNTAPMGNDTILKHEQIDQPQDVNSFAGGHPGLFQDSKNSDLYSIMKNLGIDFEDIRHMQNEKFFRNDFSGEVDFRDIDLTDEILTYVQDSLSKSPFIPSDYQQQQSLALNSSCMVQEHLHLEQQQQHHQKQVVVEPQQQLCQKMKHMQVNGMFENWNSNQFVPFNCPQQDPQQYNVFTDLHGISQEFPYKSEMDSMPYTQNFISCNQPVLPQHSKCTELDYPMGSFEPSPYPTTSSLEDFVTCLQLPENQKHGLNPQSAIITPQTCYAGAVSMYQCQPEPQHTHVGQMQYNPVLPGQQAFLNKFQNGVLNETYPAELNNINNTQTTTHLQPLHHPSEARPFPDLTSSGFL

With `OCCOc1ccccc1`, the Potency entry in test [1], in test [2], in [4], in [5], in test [6] and in test [7] was “inactive” throughout. Besides, the Potency result in [9], in test [11], in test [13], in test [14], in test [16] and in [18] was “inactive” in each case. In addition, the call in test [3], in test [8], in [10], in test [12], in test [15] and in [17] was inactive.

`CCNc1nc(Cl)nc(NCC)n1`: the Potency entry in [1], in test [2], in [19], in test [4], in test [5] and in test [6] was “inactive” each time. In addition, the Potency entry in test [7], in test [9], in test [11], in [13], in test [14] and in [16] was “inactive” throughout. In addition, the Potency result in test [18] is “inactive”. In addition, the compound was called inactive in test [3], in [8], in test [15] and in test [17].

In the case of `CC(=O)O`, the Potency result in test [1], in test [2], in test [19], in test [20], in test [5] and in test [6] was “inactive” in each case. The Potency entry in test [7], in test [9], in [11], in test [14] and in test [16] was “inactive” throughout.

For `CCCn1cc[n+](C)c1`, the Potency result in test [1], in [19], in test [4], in test [20], in [5] and in [6] was “inactive” throughout. Besides, the Potency entry in [7], in [9], in test [11], in test [14] and in [16] was “inactive” each time. The compound was classed as inactive in test [3], in test [8], in [10] and in [12].

With `CCCCCCCCCCCCn1cc[n+](C)c1`, the Potency entry in test [5] is “inactive”. Besides, the compound was called inactive in test [8]. Moreover, the Potency in test [18] was 55 µM (active).

For `COc1ccc(N)cc1`, the Potency entry in test [1], in [5], in [6], in test [7], in test [9] and in test [11] was “inactive” each time. The Potency entry in test [14] and in test [16] was “inactive” throughout. Also, the Potency in test [2] is 60.1 µM (active) and inactive and 30.6 µM (active). In addition, the compound was classed as inactive in test [3], in test [8], in test [10] and in test [12].

As for `CCCCCC[n+]1ccccc1`, the Potency result in [1], in test [2], in [6], in test [7], in test [14] and in [16] was “inactive” in each case. Further, the Potency was 43.2 µM (active) and inactive and 17.2 µM (active) in [5]; 55.5 µM (active) and 55.3 µM (active) and inactive in [9]; 55.5 µM (active) and inactive in [11]. For the same compound, the call in test [8] was inactive.

With `CC[n+]1ccccc1`, the Potency result in [1] is “inactive and 54 µM (active)”; in test [5] it was “inactive and 2.71 µM (active)”. The Potency entry in test [19], in [4], in [20], in [6], in [7] and in test [9] was “inactive” each time. Also, the Potency entry in test [11], in test [14] and in test [16] was “inactive” each time. Further, the result in [3] was inactive.
